In the library only some 13% were active in any assay of this set; here they are far more common.
MARV entry inh – qHTS for inhibitors of binding or entry into cells for Marburg Virus; Marburg virus pseudotyped entry inhibition, cell reporter; Potency, µM (series often up to 37.8 µM), for the others: top-dose activity change, negative = inhibition, most hits filed as inhibitors; 300,000 compounds, 1.8% hits; AID 540276, 2011; calls by dose curve; tested in HEK293 cells; note: potency is the fitted concentration of half-maximal effect; % is set by controls: 0 for no effect and ±100 for the full control effect
LASV entry inh – qHTS for Inhibitors of binding or entry into cells for Lassa Virus; Lassa virus pseudotype entry inhibition, cell reporter; 300,000 compounds, 1.2% hits; Potency, µM (highest dose often 37.9 µM), inactives show at the top dose activity change, negative = inhibition, most hits filed as inhibitors; AID 540256, 2011; calls by dose curve; tested in HEK293 cells; note: potency is the fitted concentration of half-maximal effect; % is set by controls: 0 for no effect and ±100 for the full control effect; nearly all actives have a fitted effect of over 50% in size
Shiga toxin inh – A qHTS for Small Molecule Inhibitors of Shiga Toxin. Vero cells, Shiga toxin protein synthesis inhibition reporter. inhibition, % at 38.7 µM. 290,000 compounds, 9.2% hits. AID 2315, 2010; in the data active = inhibition mostly above about 28%, no sharp cut-off; inactive = mostly below about 43%; note: 0% is about no effect
HCV inhibitor – qHTS Assay for Inhibitors of Hepatitis C Virus (HCV); Huh7.5.1 HCVcc-Cre infection, luciferase reporter, 44 h; 340,000 compounds, 3.4% hits; Potency, µM (doses to about 41.8 µM), without a hit: top-dose activity change, negative = inhibition, actives largely listed as inhibitors; active = well fitted inhibition curve with a large enough effect; inconclusive = small, poorly fitted or top-dose-only effect, or another doubt; inactive = no such curve, though single readings can be large or run the other way; note: potency is the fitted concentration of half-maximal effect; % is set by controls: 0 for no effect and ±100 for the full control effect
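Cells (1,000/well) were plated 4 h before compound, then infected with HCVcc-Cre virus (~0.5 moi). After 44 h further culture, infection was read as luciferase luminescence following a 15 min substrate incubation at room temperature.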
Cycloheximide cs – Cycloheximide Counterscreen for Small Molecule Inhibitors of Shiga Toxin; cell reporter, cycloheximide protein synthesis inhibition counterscreen; max response, %; 300,000 compounds, 12% hits; AID 2314, 2010; in the data active = max response mostly above about 13%, no sharp cut-off; inactive = mostly below about 14%; note: read at 38.3 µM for the half of the compounds with a filed dose; 0% is about no effect
FMDV antiviral – High Throughput Screening for Foot and Mouth Disease Virus Antivirals | FMDV antiviral cell-based qHTS | Potency, µM (highest dose often 57.9 µM), inactives show at the top dose activity change, negative = inhibition, usual class: inhibitors | 410,000 compounds, 1.2% hits | AID 1159524, 2015; calls by dose curve; tested in HEK293T cells; note: read-out not given here; potency is the fitted concentration of half-maximal effect; % is set by controls: 0 for no effect and ±100 for the full control effect; nearly all actives have a fitted effect of over 45% in size
The depositor's hits bear a star; ? = inconclusive; nt = no result shown; [ ] = dose if it differs, or a comment.

SMILES	MARV entry inh	LASV entry inh	Shiga toxin inh	HCV inhibitor	Cycloheximide cs	FMDV antiviral
CCc1[nH]nc(C(=O)N2CCCC(CCC(=O)N3CCN(c4ccccn4)CC3)C2)c1C (stereo not drawn)	-4%[14.2 µM]	?	34	3%	13*	?
CCC(=O)Nc1ccc(NC(=S)Nc2ccccc2)cc1	?	12%	-18	12%	-6	-1%
Cc1ccc(CNC(=O)CSc2c3c(nc4cc(Cl)ccc24)CCCC3)o1	?	21µM*	-11	4.5µM*	2	28µM*
CCc1ccc(OCC(=O)N/N=C(\C)c2ccc(-n3ccnc3)cc2)cc1	?	-30%	51*	-12%	16*	1%
CCCc1cc(C(=O)Nc2cccc(C(C)=O)c2)no1	nt	nt	67*	-2%	31*	121%
O=S(=O)(c1ccccc1)c1nc(-c2ccc(F)cc2)oc1NCc1ccccc1	?	1%[46.1 µM]	nt	nt	nt	2%
COc1ccc(S(=O)(=O)N2CCCCCC2)cc1NC(=O)Cc1cc(OC)c(OC)c(OC)c1	?	-2%	-3	-10%	1	-14%
N#Cc1cccc(C(=O)Nc2ccccc2C(=O)NC2CC2)c1	-2%[46.1 µM]	-9%	nt	?	nt	-19%
O=C(Nc1nc2ccccc2[nH]1)Nc1ccccc1F	?	-22%[46.1 µM]	99*	2%	35*	-7%
COc1ccc2[nH]c3c(c2c1)CCN1C(=O)C(CC(=O)NC/C=C(\C)CCC=C(C)C)C[C@H](C(=O)N2CCCCC2)[C@@]31C (stereo partly drawn)	nt	nt	nt	2%	nt	nt
CC(C)CN1CCCC2(CCN(C(=O)c3csnn3)CC2)C1	nt	nt	nt	nt	nt	-8%
CCOc1ccccc1NC(=O)c1cccc(NC(=O)c2ccco2)c1	?	?	6	3.2µM*	8	?
Cc1cccc(C(=O)N2CCC(=O)N([C@H](COCc3ccc(Cl)cc3)Cc3ccccc3)CC2)c1	nt	nt	-9	nt	1	-11%
Cc1c(C(=O)NCCc2ccccn2)cnn1-c1nccc(-c2cccs2)n1	nt	nt	nt	nt	nt	2%
CC(C)(C)C(=O)Cn1ncc(Cl)c(Cl)c1=O	nt	nt	-31	?	-14	?
Cc1ccc(NC(=O)Nc2ccc3c(c2)OCO3)c(OC(F)F)c1	-22%	-24%	103*	-27%	48*	50%
Cc1ccc(C(=O)CSc2nc3ccccc3o2)cc1	14%	35%	50	-26%	26*	nt
CCCCOc1ccc(OCCNC(=O)c2ccco2)cc1	3%[46.1 µM]	2%[46.1 µM]	57*	-8%	20	14%
CCCC(=O)Nc1ccc2c(c1)nc1n2CCOC1	?	?	27	20%	-2	50%
CCOC(=O)N1CCN(c2ncnc3c2[nH]c2ccc(F)cc23)CC1	?	6%	-16	8.9µM*	1	14µM*
Cn1c(SCc2cccc(F)c2)nnc1-c1cnccn1	?	7%	64*	23%	29*	61%
COc1ccc(-n2c(C)cc(/C=N/Nc3nnc(C)n3N)c2C)cc1	?	-17%	33	11µM*	19*	-10%
CCN(C(=O)c1ccccc1F)c1nc(-c2ccc(OC)cc2)cs1	nt	nt	51*	?	44*	67%
O=C(NCc1ccccc1)c1ccc(-c2ccccc2F)o1	?	?	41*	5%	52*	nt
CCCc1cc(C(=O)Nc2ccc(F)cc2F)no1	nt	nt	74*	11%	58*	65%
SMILES	MARV entry inh	LASV entry inh	Shiga toxin inh	HCV inhibitor	Cycloheximide cs	FMDV antiviral
Cc1ccc(NC(=O)CN2CCN(CCN=CC3=C(O)CC(C)(C)CC3=O)CC2)cc1	10%[46.1 µM]	14%	2	22%	-2	-5%
COCCC(=O)N1CCC(Oc2ccc(C(=O)NC3CCCCC3)cc2)CC1	nt	nt	-2	14%	-1	-4%
Cc1cc(-c2nnc(SCC(=O)Nc3ccccc3C(F)(F)F)o2)c(C)n1-c1ccccc1	?	2%	58	9%	40*	?
Nc1ccc2nc(-c3ccccc3)[nH]c2c1	-17%	-13%	126*	?	36*	31%
COc1cccc2cc(C(=O)OCC(=O)NCc3ccc4c(c3)OCO4)c(=O)oc12	nt	nt	67*	6%	38*	24%
COc1ccc(-n2nc(C(=O)NCC(=O)N3CCC(C)CC3)c3ccccc3c2=O)cc1	2%[46.1 µM]	nt	48*	-5%	33*	34%
CCCc1cc(=O)n2[nH]c(-c3cccc(Br)c3)cc2n1	-5%	?	64*	-6%	36*	67%
O=C(CSCC(=O)N1CCCCC1)Nc1nc(-c2ccccc2)c(-c2ccccc2)s1	-17%	?	-13	?	1	-26%
CC(=O)Oc1ccc(C(=O)Cc2ccccn2)c(O)c1	-25%	-11%	-4	40%	1	20%
Oc1ccc(-c2nc3ccccn3c2NCc2ccc3c(c2)OCO3)cc1	-6%	-12%	15	?	25*	?
COc1ccccc1NC(=O)NCCc1c[nH]c2ccccc12	nt	nt	8	-6%	-2	2%
Cc1ccc(CCNC(=O)C2CCCN(S(=O)(=O)N3CC(C)CC(C)C3)C2)cc1 (stereo not drawn)	nt	nt	-12	-16%	-2	-8%
Cc1ccccc1NC(=O)Cn1c(C)nc2ccc(N)cc2c1=O	3%	7%	-11	1%	-5	-24%
COC(=O)c1c(C)[nH]c(C(=O)COC(=O)c2c(C)noc2C)c1C	nt	nt	nt	?	nt	26%
Cc1cccc(C)c1OCC(=O)Nc1cccc(S(=O)(=O)N2CCCC2)c1	?	?	nt	8.9µM*	nt	-12%
O=C(NNC(=O)c1sccc1-n1cccc1)c1cccs1	nt	nt	-6	16%	-6	9%
CN1CCSc2ccc(C(=O)Nc3cc(F)ccc3F)cc21	nt	nt	81*	?	54*	8%
COc1ccc(NC(=O)Nc2ccc3[nH]ccc3c2)cc1	12%	-4%	nt	6%	nt	23%
O=C(C[n+]1cc(-c2ccccc2)n2c1CCC2)Nc1nc(-c2ccccc2)cs1	20%	10%	1	?	12	-8%
CCOC(=O)c1sc(NC(C)=O)nc1C	?	-15%	-14	-25%	-1	nt
CCOC(=O)/C(C#N)=C/c1c[nH]c2ccccc12	?	?	81*	?	28*	7%
O=C(NCCC1=CCCCC1)c1ccc([N+](=O)[O-])cc1	?	?	131*	7%	75*	3%
COc1ccc(Nc2nc(-c3ccccc3)nc3ccccc23)cc1S(=O)(=O)N1CCOCC1	nt	nt	-2	22µM*	1	?
CCCCn1c(N)c(N(C)C(=O)c2ccc(-n3cccn3)cc2)c(=O)[nH]c1=O	nt	nt	nt	-4%	nt	-20%
CC(=O)Cn1ncc(Br)c(Br)c1=O	?	?	-16	?	0	?

Compound activity: PubChem BioAssay, National Center for Advancing Translational Sciences (NCATS)
